PubChem BioAssay (NCI)
Compounds without any hit were thinned out: in the full panel of roughly 83,000, 20% have a hit.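 Method: cells in 96-well plates; compound added at one concentration; 48 h incubation; percent growth measured; values under 10 scored active.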 Activity calls are given as the source filed them.

Key:
Test in all cases: NCI-60 one-dose screen, 48 h (100 = growth as untreated, 0 = no growth, -100 = all killed)
Details in all cases: 10 µM unless noted
SR leukemia = system: SR leukemia
RPMI-8226 leukemia = system: RPMI-8226 leukemia
OVCAR-8 ovarian = system: OVCAR-8 ovarian
OVCAR-5 ovarian = system: OVCAR-5 ovarian
OVCAR-4 ovarian = system: OVCAR-4 ovarian
SK-OV-3 ovarian = system: SK-OV-3 ovarian
IGROV1 ovarian = system: IGROV1 ovarian
OVCAR-3 ovarian = system: OVCAR-3 ovarian
HS 578T breast = system: HS 578T breast
NCI/ADR-RES ovarian = system: NCI/ADR-RES ovarian

Measured: growth

C=CCn1c(C)nc2ccc(Nc3nc(Nc4ccc5nc(C)n(CC=C)c5c4)c4ccccc4n3)cc21
active: SR leukemia -57.2% | RPMI-8226 leukemia -43.3% | OVCAR-8 ovarian -48.6% | OVCAR-4 ovarian -93.3% | SK-OV-3 ovarian -63.7% | IGROV1 ovarian -47.5% | OVCAR-3 ovarian -95.4% | HS 578T breast -41.4%
inactive: OVCAR-5 ovarian 25.1% | NCI/ADR-RES ovarian 53.5%

CCCOC(=O)Nc1nc2ccc(SCC(C)C)cc2s1
inactive: SR leukemia 14.3% | RPMI-8226 leukemia 28.4% | OVCAR-8 ovarian 60.5% | OVCAR-5 ovarian 60.1% | OVCAR-4 ovarian 61.2% | SK-OV-3 ovarian 48.5% | IGROV1 ovarian 55.4% | OVCAR-3 ovarian 15.6% | HS 578T breast 65.3% | NCI/ADR-RES ovarian 16.1%

CCN1C(=S)N(c2ccccc2)C2NC(=S)N(/N=C/C=C/c3ccccc3OC)C21 (stereo not given)
inactive: RPMI-8226 leukemia 13.3% | OVCAR-5 ovarian 28.7% | OVCAR-4 ovarian 45% | SK-OV-3 ovarian 30.5% | IGROV1 ovarian 23.8%
active: SR leukemia 8.81% | OVCAR-8 ovarian 1.79% | OVCAR-3 ovarian 2.96% | HS 578T breast 9.64% | NCI/ADR-RES ovarian 4.46%

COC1=CC(c2ccc[nH]2)=N/C1=C\c1[nH]c(C)c(C)c1CCC(=O)OCc1ccccc1
active: SR leukemia -47.1% | RPMI-8226 leukemia -51.1% | OVCAR-8 ovarian -11.3% | OVCAR-5 ovarian 7.87% | OVCAR-4 ovarian 9.61% | IGROV1 ovarian 0.242% | OVCAR-3 ovarian -73.8% | HS 578T breast -9.2% | NCI/ADR-RES ovarian -0.591%
inactive: SK-OV-3 ovarian 29.5%

CC(C)c1ccc(C(=O)Nc2sc3c(c2C(N)=O)CCC(=O)C3)cc1
inactive: OVCAR-8 ovarian 11% | SK-OV-3 ovarian 25.8%
active: SR leukemia 0.332% | RPMI-8226 leukemia -37.1% | OVCAR-5 ovarian 8.42% | OVCAR-4 ovarian -85.4% | IGROV1 ovarian 9.75% | OVCAR-3 ovarian -35.7% | HS 578T breast -4.09% | NCI/ADR-RES ovarian 1.35%

Oc1c(I)cc(I)cc1CNCCN(Cc1ccccn1)Cc1ccccn1
active: SR leukemia -9.62% | RPMI-8226 leukemia -12.3% | OVCAR-8 ovarian -19.7% | OVCAR-5 ovarian -24.3% | OVCAR-4 ovarian -48.5% | SK-OV-3 ovarian -74.7% | IGROV1 ovarian -66.3% | OVCAR-3 ovarian -59.7% | HS 578T breast -11.3% | NCI/ADR-RES ovarian -18.4%

COc1ccc(NC(=O)c2sc3nc(C)c(C(=O)/C=C/c4ccccc4)cc3c2N)cc1
inactive: SR leukemia 14.7% | OVCAR-5 ovarian 63.5% | OVCAR-4 ovarian 52.3% | SK-OV-3 ovarian 103% | IGROV1 ovarian 17% | HS 578T breast 34% | NCI/ADR-RES ovarian 15.5%
active: RPMI-8226 leukemia -24.4% | OVCAR-8 ovarian 8.59% | OVCAR-3 ovarian 0.065%

OCCn1cc(-c2nc(-c3c[nH]c4ncccc34)cs2)c2cc(F)ccc21
inactive: SR leukemia 22% | RPMI-8226 leukemia 53.6% | OVCAR-8 ovarian 80.2% | OVCAR-5 ovarian 84.3% | OVCAR-4 ovarian 52.4% | SK-OV-3 ovarian 70.1% | IGROV1 ovarian 44.7% | OVCAR-3 ovarian 81% | HS 578T breast 70.9% | NCI/ADR-RES ovarian 82.6%

N#CC(C#N)N=Nc1ccc(Br)cc1
active: SR leukemia -15.2%
inactive: RPMI-8226 leukemia 11.5% | OVCAR-8 ovarian 28% | OVCAR-5 ovarian 68.3% | OVCAR-4 ovarian 17.7% | SK-OV-3 ovarian 60.3% | IGROV1 ovarian 49.1% | OVCAR-3 ovarian 17.7% | HS 578T breast 87.1% | NCI/ADR-RES ovarian 60.9%

CCC(=O)Oc1ccc(-c2ccccc2)cc1Br
inactive: SR leukemia 107% | RPMI-8226 leukemia 104% | OVCAR-8 ovarian 106% | OVCAR-5 ovarian 104% | OVCAR-4 ovarian 105% | SK-OV-3 ovarian 120% | IGROV1 ovarian 112% | OVCAR-3 ovarian 114% | HS 578T breast 115% | NCI/ADR-RES ovarian 110%

O=C(Nc1cccc(-c2ccc(Cl)c(C(F)(F)F)c2)c1)C1CCN(Cc2cccc3cccnc23)CC1
inactive: OVCAR-5 ovarian 70.2% | OVCAR-4 ovarian 17.4% | SK-OV-3 ovarian 55.4%
active: SR leukemia -25.7% | RPMI-8226 leukemia -27.3% | OVCAR-8 ovarian -38.3% | IGROV1 ovarian -56.2% | OVCAR-3 ovarian -66.4% | HS 578T breast 5.48% | NCI/ADR-RES ovarian 0.0048%

O=C(O)c1cn(C2CC2)c2cc(N3CCN(C(=O)N(c4ccccc4)c4nc(-c5ccccc5)cs4)CC3)c(F)cc2c1=O
inactive: OVCAR-8 ovarian 12.5% | OVCAR-4 ovarian 25.4% | HS 578T breast 24.5%
active: SR leukemia -5.43% | RPMI-8226 leukemia 9.25% | OVCAR-5 ovarian 6.16% | SK-OV-3 ovarian -16.2% | IGROV1 ovarian 7.38% | OVCAR-3 ovarian 3.78% | NCI/ADR-RES ovarian 2.3%

O=C(Nc1nc(-c2ccc(Cl)cc2)nc2c1sc(=S)n2-c1ccccc1)C(F)(F)F
active: OVCAR-4 ovarian -53.5%
inactive: SR leukemia 19.9% | RPMI-8226 leukemia 51.2% | OVCAR-8 ovarian 27.1% | OVCAR-5 ovarian 62.6% | SK-OV-3 ovarian 25.2% | IGROV1 ovarian 32.9% | OVCAR-3 ovarian 16.8% | HS 578T breast 11.5% | NCI/ADR-RES ovarian 32%

COc1ccc(C2=Nc3c(N)nc(N)nc3NC(c3cccc(Nc4ccnc5cc(C(F)(F)F)ccc45)c3)C2)cc1 (stereo not given)
active: SR leukemia -3.78%
inactive: RPMI-8226 leukemia 18.2% | OVCAR-8 ovarian 75.6% | OVCAR-5 ovarian 116% | OVCAR-4 ovarian 68.9% | SK-OV-3 ovarian 84% | IGROV1 ovarian 72.1% | OVCAR-3 ovarian 66.4% | HS 578T breast 66.3% | NCI/ADR-RES ovarian 87.6%

COC(=O)/C=C1/SC(=Nc2ccc(C(F)(F)F)cc2)N(CCc2c[nH]c3ccc(O)cc23)C1=O
active: SR leukemia -35.5% | RPMI-8226 leukemia -50.3% | OVCAR-5 ovarian -25.9% | OVCAR-4 ovarian -45.6% | SK-OV-3 ovarian -5.47% | IGROV1 ovarian -54.2% | OVCAR-3 ovarian -31.1% | HS 578T breast 7.87%
inactive: OVCAR-8 ovarian 13.9% | NCI/ADR-RES ovarian 21%

COC(=O)CC[C@H](C)[C@H]1CC[C@H]2[C@@H]3CC[C@@H]4CC5(CC[C@]4(C)[C@H]3CC(=O)[C@]12C)Nc1ccccc1NC5=NC(C)(C)C (stereo not given in full)
inactive: SR leukemia 50% | RPMI-8226 leukemia 58.4% | OVCAR-8 ovarian 87.5% | OVCAR-5 ovarian 89.1% | OVCAR-4 ovarian 57.5% | SK-OV-3 ovarian 97% | IGROV1 ovarian 93.8% | OVCAR-3 ovarian 76% | HS 578T breast 88.7% | NCI/ADR-RES ovarian 94.9%

CCN(CC)Cc1cc(C=C2C(=O)NC(=S)NC2=O)cc(OC)c1O
inactive: SR leukemia 109% | RPMI-8226 leukemia 110% | OVCAR-8 ovarian 113% | OVCAR-5 ovarian 104% | OVCAR-4 ovarian 122% | SK-OV-3 ovarian 111% | IGROV1 ovarian 112% | OVCAR-3 ovarian 114% | HS 578T breast 103% | NCI/ADR-RES ovarian 110%

O=C(CSc1nc2sc3c(c2c(=O)n1-c1ccccc1)CCCCC3)N/N=C/c1cccc([N+](=O)[O-])c1
inactive: SR leukemia 38.3% | RPMI-8226 leukemia 73.4% | OVCAR-8 ovarian 16.3% | OVCAR-5 ovarian 78% | SK-OV-3 ovarian 80.4% | IGROV1 ovarian 71.1% | OVCAR-3 ovarian 10.9% | NCI/ADR-RES ovarian 44%
active: OVCAR-4 ovarian -6.2% | HS 578T breast -1.34%

CN1CCc2nc3sc(C(N)=O)c(N)c3c(-c3cccs3)c2C1
active: OVCAR-3 ovarian -32.5%
inactive: SR leukemia 22.8% | RPMI-8226 leukemia 75.7% | OVCAR-8 ovarian 22.2% | OVCAR-5 ovarian 15.1% | OVCAR-4 ovarian 64.5% | SK-OV-3 ovarian 57.4% | IGROV1 ovarian 26.2% | HS 578T breast 32.4% | NCI/ADR-RES ovarian 40.6%

COc1cc(-c2nc3sccn3c2-c2ccnc(NCCNS(=O)(=O)c3ccccc3)n2)ccc1F
inactive: SR leukemia 45.3% | RPMI-8226 leukemia 31% | OVCAR-8 ovarian 46.1% | OVCAR-5 ovarian 113% | OVCAR-4 ovarian 52.3% | SK-OV-3 ovarian 52.5% | IGROV1 ovarian 43.1% | OVCAR-3 ovarian 74.9% | HS 578T breast 69.6% | NCI/ADR-RES ovarian 47%

O=C1/C(=C/c2ccccc2O)CC/C1=C\c1ccccc1O
inactive: OVCAR-8 ovarian 68.9% | OVCAR-5 ovarian 126% | OVCAR-4 ovarian 63.4% | SK-OV-3 ovarian 102% | IGROV1 ovarian 32.1% | OVCAR-3 ovarian 30.9% | HS 578T breast 70.7% | NCI/ADR-RES ovarian 72.7%
active: SR leukemia 8.12% | RPMI-8226 leukemia -6.74%

Nc1c(C(=O)Nc2ccncc2)sc2nc3c(cc12)C(O)CCC3 (stereo not given)
inactive: SR leukemia 84.1% | RPMI-8226 leukemia 89.3% | OVCAR-8 ovarian 98.7% | OVCAR-5 ovarian 97.2% | OVCAR-4 ovarian 114% | SK-OV-3 ovarian 98% | IGROV1 ovarian 103% | OVCAR-3 ovarian 119% | HS 578T breast 118% | NCI/ADR-RES ovarian 105%

N#CSc1c[nH]c2cccc(/C=C/C(=O)/C=C(/C=C/c3cccc4[nH]cc(SC#N)c34)OB(F)F)c12
inactive: SK-OV-3 ovarian 78.7% | HS 578T breast 26.3% | NCI/ADR-RES ovarian 25.7%
active: SR leukemia 6.43% | RPMI-8226 leukemia -6.08% | OVCAR-8 ovarian -26.1% | OVCAR-5 ovarian -10.8% | OVCAR-4 ovarian 7.06% | IGROV1 ovarian 3.87% | OVCAR-3 ovarian 2.33%

c1csc(-c2ccc(CNc3c4ccccc4nc4ccccc34)cc2)c1
inactive: OVCAR-8 ovarian 55.6% | OVCAR-5 ovarian 67.1% | OVCAR-4 ovarian 15.3% | SK-OV-3 ovarian 65% | IGROV1 ovarian 10% | HS 578T breast 60.6% | NCI/ADR-RES ovarian 11.2%
active: SR leukemia -43.7% | RPMI-8226 leukemia -44.4% | OVCAR-3 ovarian 9.5%

CCCc1c(OC(=O)c2ccccc2)nc2[nH]c(=O)sc2c1C
inactive: SR leukemia 115% | RPMI-8226 leukemia 103% | OVCAR-8 ovarian 102% | OVCAR-5 ovarian 98.8% | OVCAR-4 ovarian 114% | SK-OV-3 ovarian 95.8% | IGROV1 ovarian 101% | OVCAR-3 ovarian 103% | HS 578T breast 99.9% | NCI/ADR-RES ovarian 97.9%

COc1cccc(CNc2ccc3ncnc(Nc4ccc(F)c(Cl)c4)c3c2)c1
inactive: SR leukemia 50.5% | RPMI-8226 leukemia 68.3% | OVCAR-8 ovarian 59.3% | OVCAR-5 ovarian 72.2% | OVCAR-4 ovarian 60.6% | SK-OV-3 ovarian 42.6% | IGROV1 ovarian 36.8% | OVCAR-3 ovarian 53.8% | HS 578T breast 87.4% | NCI/ADR-RES ovarian 54.7%

CC/C(=C(/c1ccc(Cl)cc1)c1ccc(OCCN2CCCCC2)cc1)c1ccc(OC)cc1
active: SR leukemia -22.2% | RPMI-8226 leukemia -10.5%
inactive: OVCAR-8 ovarian 65.9% | OVCAR-5 ovarian 65.4% | OVCAR-4 ovarian 69.3% | SK-OV-3 ovarian 94.9% | IGROV1 ovarian 80.5% | OVCAR-3 ovarian 66.4% | HS 578T breast 85.3% | NCI/ADR-RES ovarian 71.8%
